Reference: PMC7826789 (International Journal of Molecular Sciences, 2021)

Experiments:
Conditions in all cases: Compound Concentration (nM):1000
[1] = test system: MYLK4
[2] = test system: MYLK
[3] = test system: MYO3A
[4] = test system: MYO3B
[5] = test system: T1, NDR1
T1 construct: gene STK38

[6] = test system: T2, NDR2
T2 construct: gene STK38L

[7] = test system: NEK10
[8] = test system: NEK11
[9] = test system: NEK1
[10] = test system: NEK2
[11] = test system: NEK3
[12] = test system: NEK4
[13] = test system: NEK5
[14] = test system: NEK6
[15] = test system: NEK7
[16] = test system: NEK9
[17] = test system: T3, NIK
T3 construct: gene MAP3K14

[18] = test system: T4, NIM1
T4 construct: gene MGC42105

[19] = test system: NLK
[20] = test system: T5, OSR1
T5 construct: gene OXSR1
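Further: KINOMEscan scanMAX binding as percent activity remaining versus control; lower means stronger binding.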

| SMILES | Percent Control [1] | Percent Control [2] | Percent Control [3] | Percent Control [4] | Percent Control [5] | Percent Control [6] | Percent Control [7] | Percent Control [8] | Percent Control [9] | Percent Control [10] | Percent Control [11] | Percent Control [12] | Percent Control [13] | Percent Control [14] | Percent Control [15] | Percent Control [16] | Percent Control [17] | Percent Control [18] | Percent Control [19] | Percent Control [20] |
| --- | --- | --- | --- | --- | --- | --- | --- | --- | --- | --- | --- | --- | --- | --- | --- | --- | --- | --- | --- | --- |
| COc1cc(/C=N/Nc2ncnc3[nH]ncc23)ccc1O [GW578748X] | 38% | 68% | 100% | 100% | 73% | 100% | 100% | 28% | 70% | 100% | 43% | 98% | 100% | 100% | 96% | 100% | 100% | 37% | 100% | 100% |
| NS(=O)(=O)c1ccc(N/N=C2\C(=O)Nc3ccc(C(=O)NCc4ccncc4)cc32)cc1 [GW300657X] | 83% | 45% | 68% | 100% | 76% | 82% | 48% | 40% | 80% | 79% | 84% | 89% | 92% | 97% | 62% | 64% | 95% | 72% | 96% | 75% |
| CC1=C(C(=O)Nc2ccc3[nH]ncc3c2)C(c2ccc3ccccc3c2)CC(=O)N1 (centres unmarked) [GSK270822A] | 78% | 93% | 90% | 100% | 28% | 61% | 65% | 81% | 87% | 85% | 70% | 84% | 100% | 100% | 77% | 70% | 82% | 77% | 98% | 74% |
| Cl.O=C(O[C@H]1CN[C@H](C#Cc2cc3ncnc(Nc4ccc5c(cnn5Cc5ccccc5)c4)c3s2)C1)N1CCOCC1 [GSK200398A] | 91% | 100% | 100% | 100% | 100% | 100% | 96% | 100% | 68% | 72% | 94% | 100% | 100% | 100% | 98% | 95% | 100% | 89% | 93% | 100% |
| COc1ccc2[nH]c3c4[nH]c5ccc(OC)cc5c4c4c(c3c2c1)C(=O)NC4=O [GW296115X] | 49% | 6.9% | 81% | 100% | 57% | 72% | 93% | 100% | 100% | 78% | 67% | 85% | 76% | 87% | 92% | 100% | 20% | 100% | 52% | 100% |
| CCS(=O)(=O)c1ccc(OC)c(Nc2ncc(-c3cccc(OC)c3)o2)c1 [GW580509X] | 100% | 94% | 97% | 100% | 100% | 100% | 100% | 100% | 98% | 100% | 100% | 100% | 100% | 100% | 100% | 100% | 92% | 100% | 100% | 100% |
| COc1cc2ncnc(Nc3ccc4c(cnn4Cc4ccccc4)c3)c2cc1OC.Cl [GW282449A] | 100% | 100% | 100% | 100% | 100% | 100% | 100% | 100% | 95% | 100% | 100% | 100% | 100% | 100% | 96% | 100% | 100% | 100% | 100% | 100% |
| COc1cc(N2CCN(C(C)C)CC2)ccc1Nc1nc(Nc2ccc(F)cc2C(=O)NC[C@@H](O)CO)c2cc[nH]c2n1 [GSK1392956A] | 82% | 0.3% | 88% | 100% | 99% | 91% | 34% | 100% | 82% | 99% | 100% | 100% | 83% | 100% | 100% | 100% | 100% | 96% | 100% | 89% |
| CN(C)CCNC(=O)Nc1ccc(N(C)c2ccnc(Nc3ccc(CS(C)(=O)=O)cc3)n2)cc1.Cl [GW830900A] | 100% | 100% | 99% | 92% | 86% | 100% | 87% | 100% | 92% | 90% | 63% | 100% | 91% | 96% | 93% | 96% | 88% | 88% | 82% | 100% |
| CC(C)COC(=O)c1ccc2c(c1)/C(=C/Nc1ccc(S(N)(=O)=O)cc1)C(=O)N2 [GW416981X] | 100% | 100% | 100% | 100% | 66% | 100% | 100% | 100% | 94% | 100% | 95% | 90% | 100% | 100% | 100% | 83% | 95% | 86% | 100% | 100% |
